Assay results taken from PubChem BioAssay (NCATS).
Results filed as inconclusive are left out. Active and inactive are the calls of the source. Unless noted, the call rests on the fitted dose curve; in most records, active means well fitted curve in the direction sought with a large enough effect; inconclusive means small, poorly fitted or top-dose-only effect, or another doubt; inactive means no such curve, though single readings can be large; an effect the other way counts as inactive or inconclusive.

Columns and labels:
[1] = test system: Zika virus NS2B-NS3 protease (linked construct); test: Primary screen NINDS Rhodamine qHTS for Zika virus inhibitors (AID 1347160); further: nearly all actives have a fitted effect of over 55% in size; further: potency means the concentration at half of the fitted maximal effect; on activity change, negative = inhibition: on the % scale 0 is the no-effect control and ±100 the full control effect
Summary of the method: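 Each compound, titrated, sat 15 min with 25 nM linked protease before 1.5 microM Rhodamine110 substrate went in. Fluorescence gain over the next 15 min, in pH 8.0 Tris with Tween 20, gave Hill-fitted curves.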

[2] = target: Calcium and integrin-binding protein 1 (Homo sapiens) (UniProt Q99828); test: Primary qHTS for Identification of Calcium Integrin Binding Protein 1 (CIB1) Competitor (AID 1508620);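 further: GST tagged CIB1 binding a fluorescein labelled alphaIIb integrin peptide tracer; top concentration of the series differs between compounds; on the % scale 0 is the no-effect control and ±100 the full control effect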
Summary of the method: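 Fluorescence polarization competition: GST-tagged CIB1 (1 uM final) preincubated with compound 15 min at room temperature, then FITC-labelled alphaIIb peptide (100 nM final) added. After 15 min at room temperature, polarization read at Ex 480/Em 540.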

[3] = Primary qHTS for inhibitors of nuclear receptor binding SET domain protein 2 (NSD2) in an isogenic RCH-ACV NSD2 p.E1099K mutant (9B) (AID 1645876); further: potency means the concentration at half of the fitted maximal effect; nearly all actives have a fitted effect of over 70% in size
[4] = Primary qHTS for inhibitors of nuclear receptor binding SET domain protein 2 (NSD2) in an RCH-ACV wild type WT cells (2C) (AID 1645877); further: potency means the concentration at half of the fitted maximal effect; nearly all actives have a fitted effect of over 70% in size
[5] = target: Phospholipid hydroperoxide glutathione peroxidase GPX4 (Homo sapiens) (UniProt P36969); test: Primary qHTS Assay for Inhibitors of Recombinant Selenoprotein Glutathione Peroxidase 4 (GPX4) (AID 1845192); conditions: outcome: dose series up to 50 µM unless noted; further: on the % scale 0 is the no-effect control and ±100 the full control effect; nearly all actives have a fitted effect of over 65% in size
Summary of the method: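 Steps: GPX4 plus compound, 30 min RT; add GR/GSH/NADPH master mix; start with cumene hydroperoxide; read 340/450 nm fluorescence at 0 and 15 min. Finals were 200 nM GPX4, 1 mM GSH, 0.5 mM CHP, 0.5 mM NADPH, 100 nM GR.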

[6] = target: Luciferin 4-monooxygenase (Photinus pyralis) (UniProt P08659); test: Primary firefly luciferase (FLuc) qHTS assay for identification of artifact compounds. (AID 1845220); further: nearly all actives have a fitted effect of over 60% in size;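 on activity change, negative = inhibition: plate controls were DMSO vehicle for no effect and no enzyme for full effect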
Summary of the method: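 Titrated compounds were incubated 15 min at RT, protected from light, with luciferin and ATP at 10 uM; reaction started with 10 nM FLuc, luminescence imaged at 5 min, and concentration-response fitted by Hill equation.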

[7] = Primary fluorescence-based thiol-reactive (MSTI) qHTS assay for identification of artifact compounds. (AID 1845221);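 further: thiol-reactive compounds lower the probe fluorescence signal; nearly all actives have a fitted effect of over 65% in size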
Summary of the method: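 Thiol-reactive compounds detected by quenching of 4 uM MSTI fluorescence (525/598 nm) after 1 h room-temperature dark incubation in PBS pH 7.4, 2% DMSO. qHTS titration; percent inhibition Hill-fitted against Acetyl-MSTI/MSTI controls.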

[8] = test system: Nanoluciferase (engineered Oplophorus gracilirostris luciferase); test: Primary Nanoluciferase (NLuc) qHTS assay for identification of artifact compounds. (AID 1845222);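 further: NLuc secreted into diluted conditioned medium of S16 cells; 0% = DMSO and -100% = no enzyme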
Summary of the method: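 qHTS format, against NLuc in S16 cell-conditioned medium. Nano-Glo substrate 1:100 was added after 15 min at room temperature. Luminescence was taken after a further 5 min.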

[9] = Primary redox qHTS assay for identification of artifact compounds. (AID 1845223);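 further: 0% = DMSO and 100% = reference compound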
Summary of the method: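 Redox-cycling detection via DTT (250 uM final) oxidation coupled to Amplex Red (25 uM)/HRP (250 mU/mL) in HBSS. 15 min preincubation plus 30 min after DTT, room temperature. Ex/Em 525/598 nm; 4-parameter Hill fit against DMSO and 10 uM DA3003.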

Es-2 = test: Primary qHTS to identify gynecologic anti-cancer compounds using libraries of approved drugs and bioactive compounds (AID 1345084); conditions: Gynecologic cancer cell panel viability, ATPlite luminescence, 48 h; series mostly up to 57.5 µM; further: nearly all actives have a fitted effect of over 55% in size; further: potency means the concentration at half of the fitted maximal effect; on activity change, negative = cytotoxicity: on the % scale 0 is the no-effect control and ±100 the full control effect
Summary of the method: (§1)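 Five-point cytotoxicity, 48 h drug exposure at 37 C, 5% CO2, on cells seeded 16 h beforehand. ATP content read by ATPlite luminescence.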

HeLa = test: as above; conditions: Gynecologic cancer cell panel viability, ATPlite luminescence, 48 h; series mostly up to 57.5 µM
Summary of the method: as §1

Hek293T = test: as above; conditions: Gynecologic cancer cell panel viability, ATPlite luminescence, 48 h, control line for the selectivity index; series mostly up to 57.5 µM
Summary of the method: as §1

JEG-3 = test: as above; conditions: Gynecologic cancer cell panel viability, ATPlite luminescence, 48 h; series mostly up to 57.5 µM
Summary of the method: as §1

Tov112D = test: as above; conditions: Gynecologic cancer cell panel viability, ATPlite luminescence, 48 h; series mostly up to 57.5 µM
Summary of the method: as §1

[10] = P-glycoprotein substrates identified in KB-8-5-11 adenocarcinoma cell line, qHTS therapeutic library screen (AID 1346987); further: nearly all actives have a fitted effect of over 65% in size; further: potency means the concentration at half of the fitted maximal effect
Summary of the method: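 Compounds are pinned in dose-response onto KB-8-5-11 cells (500 cells/well, colchicine-free medium) and left 72 h at 37 degree C. CellTiter-Glo luminescence then yields AC50 values.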

OV90 = test: Primary qHTS to identify gynecologic anti-cancer compounds using libraries of approved drugs and bioactive compounds (AID 1345084); conditions: Gynecologic cancer cell panel viability, ATPlite luminescence, 48 h; series mostly up to 57.5 µM; further: nearly all actives have a fitted effect of over 55% in size; further: potency means the concentration at half of the fitted maximal effect; on activity change, negative = cytotoxicity: on the % scale 0 is the no-effect control and ±100 the full control effect
Summary of the method: as §1

[11] = target: Glutathione peroxidase 1 (Homo sapiens) (UniProt P07203); test: Primary qHTS Assay for Inhibitors of Recombinant Selenoprotein Glutathione Peroxidase 1 (GPX1) (AID 1845191); further: nearly all actives have a fitted effect of over 65% in size
Summary of the method: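 GR-coupled readout: NADPH consumption tracked by fluorescence, ex 340/em 450 nm, at t=0 and after 15 min at RT. Final mix 10 nM GPX1, 1 mM GSH, 0.5 mM CHP, 0.5 mM NADPH, 100 nM GR, 0.01% BSA, following 30 min enzyme–compound preincubation.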

[12] = qHTS drug screen for cell cycle checkpoint inhibitors in PARPi-resistant BRCA-mutant ovarian cancer cell lines. (AID 1963452; calls by dose curve); conditions: PEO1/OlaR viability, CellTiter-Glo luminescence, 96 h, stronger effect = lower value
Summary of the method: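 PEO1, PEO4 and PEO1/OlaR ovarian cancer cells, 600 per well, exposed 96 h at 37C to a dilution series. Viability read by CellTiter-Glo luminescence, normalized to DMSO and empty wells; activity summarized as Z-AUC.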

Sequence of Glutathione peroxidase 1 (Homo sapiens) (P07203 whole entry, looked up): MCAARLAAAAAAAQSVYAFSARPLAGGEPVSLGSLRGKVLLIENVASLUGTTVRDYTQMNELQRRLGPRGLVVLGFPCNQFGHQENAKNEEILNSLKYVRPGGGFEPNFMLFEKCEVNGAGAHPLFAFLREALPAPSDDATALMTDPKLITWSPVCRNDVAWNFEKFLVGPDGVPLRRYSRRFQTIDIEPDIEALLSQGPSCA
Sequence of Calcium and integrin-binding protein 1 (Homo sapiens) (Q99828 whole entry, looked up): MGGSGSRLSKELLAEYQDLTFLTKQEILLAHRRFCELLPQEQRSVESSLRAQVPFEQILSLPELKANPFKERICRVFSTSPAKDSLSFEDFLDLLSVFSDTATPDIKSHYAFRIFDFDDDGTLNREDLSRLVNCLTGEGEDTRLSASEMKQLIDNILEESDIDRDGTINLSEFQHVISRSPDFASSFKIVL
Sequence of Phospholipid hydroperoxide glutathione peroxidase GPX4 (Homo sapiens) (P36969 whole entry, looked up): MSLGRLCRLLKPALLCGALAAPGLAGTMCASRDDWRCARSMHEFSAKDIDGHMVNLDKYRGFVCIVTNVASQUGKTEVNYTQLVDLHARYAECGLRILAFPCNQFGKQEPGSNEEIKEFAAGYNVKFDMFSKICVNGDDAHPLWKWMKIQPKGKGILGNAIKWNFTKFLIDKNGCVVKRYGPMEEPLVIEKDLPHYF

Fc1ccc(C2CCNC[C@H]2COc2ccc3c(c2)OCO3)cc1 (some centres undefined)
active: Potency [3] 18.3 µM | Potency [4] 11.5 µM | Potency (Es-2) 22.4 µM
inactive: Potency [1] | outcome [2] | Potency [5] | Potency [6] | Potency [7] | Potency [8] | Potency [9] | Potency (HeLa) | Potency (Hek293T) | Potency (JEG-3) | Potency (Tov112D)

CC[C@]1(O)C[C@H]2CN(CCC3C(=Nc4ccccc43)[C@@](C(=O)OC)(c3cc4c(cc3OC)N(C)[C@H]3[C@@](O)(C(N)=O)[C@H](O)[C@]5(CC)C=CCN6CC[C@]43[C@@H]65)C2)C1 (some centres undefined)
active: Potency [10] 3.66 µM | Potency [3] 0.0515 µM | Potency [4] 0.023 µM | Potency (Es-2) 0.794 µM | Potency (HeLa) 0.398 µM | Potency (JEG-3) 0.1 µM | Potency (OV90) 5.01 µM | Potency (Tov112D) 0.1 µM
inactive: Potency [1] | outcome [2] | Potency [5] | Potency [6] | Potency [8]

CCN1CCC[C@@H]1CNC(=O)c1ccc2c(c1)NC(=O)/C(=C/c1ccccc1F)S2
inactive: Potency [1] | outcome [2] | Potency [11] | Potency [5] | Potency [6] | Potency [7] | Potency [8] | Potency [9] | Potency (Es-2) | Potency (HeLa) | Potency (Hek293T) | Potency (JEG-3) | Potency (Tov112D)
active: Potency [3] 4.59 µM

C[C@@H]1CCNC(=O)c2cc3ccc(C(=O)Nc4nc5ccccc5n4CCCN(C)C)cc3n21
inactive: Potency [10] | Potency [1] | outcome [2] | Potency [11] | Potency [5] | Potency [6] | Potency [7] | Potency [8] | Potency [9] | Z-AUC [12] -0.825 | Potency (Es-2) | Potency (HeLa) | Potency (Hek293T)
active: Potency [3] 16.3 µM | Potency [4] 14.8 µM
-0.925: Z-AUC ([12]; measured here: PEO1 parental Z-AUC)
-1.11: Z-AUC ([12]; measured here: PEO4 Z-AUC)

C=C1C(=O)O[C@H]2[C@H]1[C@@H](OC(=O)/C(C)=C\C)C[C@]1(C)O[C@@H]1[C@H]1O[C@H]1C(=C)[C@H]2O
active: Potency [3] 7.13 µM | Potency [4] 4.5 µM | Potency (Es-2) 11.2 µM
inactive: Potency [1] | outcome [2] | Potency [11] | Potency [5] | Potency [6] | Potency [7] | Potency [8] | Potency [9] | Potency (HeLa) | Potency (OV90)

COC1CC(=O)C23C(=O)NC(CC(C)C)C2C(C)C(C)=CC3/C=C(\C)CCC(O)C1O (centres undefined)
inactive: Potency [1] | outcome [2] | Potency [11] | Potency [5] | Potency [6] | Potency [7] | Potency [8] | Potency [9] | Potency (Es-2) | Potency (HeLa) | Potency (Hek293T) | Potency (JEG-3) | Potency (OV90) | Potency (Tov112D)
active: Potency [3] 3.99 µM | Potency [4] 2.24 µM

O=C(Nc1ncc(SCCN2CCCC2)s1)C1(c2ccc(S(=O)(=O)C3CC3)cc2)CC1C1CCCCC1 (centres undefined)
active: Potency [3] 16.3 µM | Potency [4] 12.9 µM
inactive: Potency [1] | outcome [2] | Potency [11] | Potency [5] | Potency [6] | Potency [7] | Potency [8] | Potency [9] | Potency (Es-2) | Potency (HeLa) | Potency (Hek293T) | Potency (JEG-3) | Potency (OV90) | Potency (Tov112D)

O=C(O)c1ccc(O)c2ncc(N3CCCN(CCc4cccc5ccccc45)CC3)cc12
inactive: outcome [2] | Potency [11] | Potency [5] | Potency [6] | Potency [8] | Potency (HeLa)
active: Potency [1] 6.31 µM | Potency [3] 4.09 µM | Potency [4] 4.09 µM

CN(C)CCCCCCNC(=O)c1cccc(-c2cc(O)c3ncccc3c2)c1
inactive: Potency [1] | Potency [11] | Potency [5] | Potency [6] | Potency [8] | Potency (HeLa) | Potency (JEG-3) | Potency (OV90)
active: Potency [3] 11.5 µM | Potency [4] 7.28 µM

N#Cc1ccc(-c2ccc(NC(=O)Nc3ccc(-c4ccnc5nc[nH]c45)cc3)cc2)cc1
inactive: Potency [1] | Potency [6] | Potency [7] | Potency [8] | Potency [9]

CC1CCC2(NC1)OC1CC3C4CC=C5CC(O[C@@H]6O[C@H](CO)[C@@H](O[C@@H]7O[C@@H](C)[C@H](O)[C@@H](O)[C@H]7O)[C@H](O)[C@H]6O[C@@H]6O[C@@H](C)[C@H](O)[C@@H](O)[C@H]6O)CCC5(C)C4CCC3(C)C1C2C (some centres undefined)
active: Potency [3] 3.46 µM | Potency [4] 3.88 µM
inactive: outcome [2] | Potency [11] | Potency [5] | activity change, negative = inhibition [6] -5.29% [at 11.6 µM] | activity change, negative = thiol reactive [7] 179% [at 11.5 µM] | activity, negative = inhibition [8] -1.63% [at 11.6 µM] | activity change, negative = cytotoxicity (HeLa) -18.6% [at 11.6 µM] | activity change, negative = cytotoxicity (Hek293T) -11.9% [at 11.6 µM] | activity change, negative = cytotoxicity (JEG-3) 4.54% [at 11.6 µM] | activity change, negative = cytotoxicity (Tov112D) -18.2% [at 11.6 µM]
